# The panel holds about 83,000 compounds, 20% with a hit somewhere; the sample as a whole holds those more often.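 Values shown are percent growth following 48 h exposure of cells in 96-well plates to a single concentration of compound; below 10 was considered active.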 Calls of active or inactive are those of the source.
# System: HL-60(TB) leukemia
# Assay: NCI-60 one-dose screen, 48 h (100 = growth as untreated, 0 = no growth, -100 = all killed)
# Conditions: 10 µM unless noted
row,SMILES,growth
1,O=C1CSC(c2ccccc2)N1c1ccccc1 (stereo unspecified),99.7% (inactive)
2,CC(C)(C)N1CCC1C(N)=O (stereo unspecified),92.4% (inactive)
3,CC1Cc2ccc(OCCN(C)C)cc2C1=O (stereo unspecified),111% (inactive)
4,CC(C)(C)c1ccc(S(=O)(=O)Oc2ccc(NC(=O)C3CCCCC3)cc2)cc1,59.3% (inactive)
5,O/N=C1\CCC2CCCCC2C1 (stereo unspecified),98.8% (inactive)
6,COc1ccc(CNc2c3ccccc3nc3ccccc23)c(OC)c1,36.9% (inactive)
7,CCN(CC)c1ccc2nc3c4ccccc4c(=O)cc-3n(-c3ccccc3)c2c1,-26.7% (active)
8,CCOC(=O)C#Cc1c(C(=O)OCC)nnn1[C@@H]1O[C@H](COC)[C@@H](OC)[C@H]1OC,47.5% (inactive)
9,C=C1C(=O)O[C@H]2[C@H]1CC/C(COC(=O)NCCCCNC(=O)OC/C1=C/CC[C@@]3(C)O[C@H]3[C@H]3OC(=O)C(=C)[C@@H]3CC1)=C\CC[C@@]1(C)O[C@@H]21,-50.7% (active)
10,CC(=O)N[C@@H](CNC(=O)c1cc(NC(=O)c2cc(NC(=O)c3cc(NC(=O)c4nccn4C)cn3C)cn2C)cn1C)CC(=O)Nc1cn(C)c(C(=O)Nc2cc(C(=O)Nc3cc(C(=O)Nc4cc(C(=O)NCCCN(C)CCCNC(=O)c5cccc(C(=O)O)c5)n(C)c4)n(C)c3)n(C)c2)n1,109% (inactive)
11,N#C/C(=C\c1ccc(-c2ccc(Cl)cc2)o1)c1ccc(Cl)cc1,96.1% (inactive)
12,C=CC(=O)OCCCCCCCC,88.6% (inactive)
13,O=C1c2ccccc2C2(c3ccc(O)cc3)c3ccccc3Oc3cccc1c32 (stereo unspecified),1.45% (active)
14,O=C1CCC(N2C(=O)c3cccc(NCCCCCCOc4ccc(Nc5nccc(Nc6ccccc6)n5)cc4)c3C2=O)C(=O)N1 (stereo unspecified),87.2% (inactive)
15,O=C1Nc2ccc(Cl)cc2/C1=C\c1c(-c2ccc(F)cc2)nc2ccccn12,-37.7% (active)
16,CCOC(=O)CC(C)=N,93.9% (inactive)
17,O=C(NCc1cccnc1)/C(=C\c1ccc(Br)cc1)S(=O)(=O)c1ccccc1,17.4% (inactive)
18,COc1ccc(-c2ccc(-c3ccc(C(=N)N)nc3)s2)cc1Cl,-48.7% (active)
19,CC(C)Oc1nc2c(c(=O)n(C)c(=O)n2C)n1C,95.3% (inactive)
20,CC(C)(C)CC(C)(C)Nc1c(-c2ccncc2)nc2cnccn12,102% (inactive)
21,CCOC(=O)c1nnn(-c2ccccc2)c1C1=CN(C)CCC1,84.4% (inactive)
22,O=[N+]([O-])/C(=C/c1ccccc1)c1ccccc1,85.6% (inactive)
23,COc1ccc(Oc2[nH]n(C3=Nc4ccccc4Sc4ccccc43)c(=O)c2C#N)cc1,112% (inactive)
24,NNc1ccccc1C(=O)O,49.1% (inactive)
25,CC(C)N(C(=S)SSC(=S)N(C(C)C)C(C)C)C(C)C,122% (inactive)
26,O=C1OCC2=C1C(c1ccc(Cl)c(Cl)c1)c1cc3c(cc1N2CCO)OCCO3 (stereo unspecified),-18.9% (active)
